IL1B secr inh: qHTS for Inhibitors of Inflammasome Signaling: IL-1-beta AlphaLISA Primary Screen; activity change, % at 57.5 µM; 360,000 tested, 4.7% active; AID 743279, 2014; THP-1 LPS/ATP IL-1B secretion, AlphaLISA, 16 h; hits give low values; in the data active = activity change below about -50%; inconclusive = mostly about -30% to -49%; note: % is set by controls: 0 for no effect and ±100 for the full control effect
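Secreted IL-1B measured by AlphaLISA bead assay after 16 h compound exposure of THP-1 cells; compounds (final up to 57.5 uM) added 1 h before LPS (250 ng/mL) and ATP (1.25 mM) stimulation; lower signal means less secretion.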
HepG2 viability: qHTS for Inhibitors of TGF-b: Cytotox Counterscreen | 410,000 tested, 0.76% active | AID 588856, 2011 | HepG2 CAGA-GFP viability, ATP luminescence, 18 h | Potency, µM (titrated, usually from 46.1 µM), inactives show top-dose activity change, negative = cytotoxicity, hits mostly cytotoxic; note: potency is the fitted concentration of half-maximal effect
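CellTiter-Glo luminescence gave cytotoxicity after 18 hours at 37 degrees C. The cells were HepG2 CAGA-GFP in 1% FBS DMEM, stimulated with 500 pg/mL TGF-beta after compound addition. %Activity was normalised to no-cell wells (complete cell-killing) and DMSO (no toxicity), and curves were fitted and classified.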
TDP1 cell noCPT: qHTS for Inhibitors of human tyrosyl-DNA phosphodiesterase 1 (TDP1): qHTS in cells in absence of CPT; DT40 Tdp1-/- hTDP1 cells, no CPT, ATP luminescence, 48 h; Potency, µM (doses to about 46.2 µM), for the others: at the top dose activity change, negative = growth inhibition, usual class: inhibitors; 420,000 tested, 15% active; AID 686978, 2013; note: potency is the fitted concentration of half-maximal effect; % is set by controls: 0 for no effect and ±100 for the full control effect; nearly all actives have a fitted effect of over 55% in size
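Luminescent ATP content (CellTiter-Glo) served as the growth readout. Knockout chicken DT40 cells expressing human TDP1 were exposed to compounds without camptothecin for a minimum 48 hr at 37 °C.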
TGFb SMAD3 inh: qHTS for Inhibitors of TGF-b; HepG2 CAGA-GFP TGF-b/SMAD3 reporter, GFP fluorescence, 18 h; TGF-beta stimulated, 500 pg/mL final; Potency, µM (series often up to 46.1 µM), for the others: at the top dose activity, negative = inhibition, actives largely listed as inhibitors; 410,000 tested, 1.2% active; AID 588855, 2011; note: potency is the fitted concentration of half-maximal effect; % is set by controls: 0 for no effect and ±100 for the full control effect; nearly all actives have a fitted effect of over 65% in size
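HEPG2 CAGA-GFP cells (1000/well, DMEM with 1% FBS) were pre-incubated 2 h at 37 degrees C, given compound by pin tool, then stimulated with TGF-beta at 500 pg/mL final for 18 h before per-cell GFP fluorescence imaging.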
TDP1 cell CPT: qHTS for Inhibitors of human tyrosyl-DNA phosphodiesterase 1 (TDP1): qHTS in cells in presence of CPT; chicken DT40 Tdp1-/-;hTDP1 cells + 20 nM CPT, ATP luminescence, 48 h; Potency, µM (doses to about 46.2 µM), inactives show top-dose activity change, negative = growth inhibition, actives largely listed as inhibitors; 420,000 tested, 12% active; note: potency is the fitted concentration of half-maximal effect; % is set by controls: 0 for no effect and ±100 for the full control effect; nearly all actives have a fitted effect of over 55% in size
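Cell growth measured by CellTiter-Glo luminescence after a minimum 48 h, 37 C compound exposure with 20 nM CPT in Tdp1-knockout DT40 cells stably expressing hTDP1, seeded 400/well; qHTS titration format.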
TDP1 block: qHTS Assay for Inhibitors of Tyrosyl-DNA Phosphodiesterase (TDP1) | 350,000 tested, 0.28% active | recombinant TDP1, AlphaScreen DNA substrate cleavage | Tyrosyl-DNA phosphodiesterase 1 (Homo sapiens), Q9NUW8 | Potency, µM (series often up to 130 µM), for the others: top-dose activity change, negative = inhibition, usual class: inhibitors; note: potency is the fitted concentration of half-maximal effect; % is set by controls: 0 for no effect and ±100 for the full control effect; nearly all actives have a fitted effect of over 40% in size
Target sequence (Q9NUW8 whole entry, looked up): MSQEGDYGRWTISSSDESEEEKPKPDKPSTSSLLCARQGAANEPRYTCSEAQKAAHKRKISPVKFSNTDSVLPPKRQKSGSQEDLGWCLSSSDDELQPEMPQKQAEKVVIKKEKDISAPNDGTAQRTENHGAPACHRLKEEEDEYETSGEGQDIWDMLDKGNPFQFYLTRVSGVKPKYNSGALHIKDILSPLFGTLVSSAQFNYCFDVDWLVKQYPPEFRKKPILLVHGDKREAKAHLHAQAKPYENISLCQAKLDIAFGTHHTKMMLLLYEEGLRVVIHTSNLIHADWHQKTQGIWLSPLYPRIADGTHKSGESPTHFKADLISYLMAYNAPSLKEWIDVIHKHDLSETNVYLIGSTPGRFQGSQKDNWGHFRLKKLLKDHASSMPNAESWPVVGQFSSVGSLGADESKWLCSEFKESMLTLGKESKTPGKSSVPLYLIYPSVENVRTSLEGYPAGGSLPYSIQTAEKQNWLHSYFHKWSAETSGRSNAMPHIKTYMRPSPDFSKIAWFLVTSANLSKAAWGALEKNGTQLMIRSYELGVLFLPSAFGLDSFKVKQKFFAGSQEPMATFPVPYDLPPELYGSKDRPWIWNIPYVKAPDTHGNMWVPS
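E. coli-derived human Tdp1, 1 nM final. Cpd preinc 15 min RT; substrate 15 nM final, 5 min RT; AS bead mix 10 ug/ml final, 10 min RT. Signal loss = tyrosine-FITC cleavage. No-enzyme wells = max signal.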
* marks the source's active call; other numbers are inactive results; [ ] = dose if it differs, or a comment. In the library only some 19% were active in any assay of this set; here they are far more common. Unless noted, calls come from the whole dose curve; as a rule, active = well fitted curve in the direction sought with a large enough effect; inconclusive = small, poorly fitted or top-dose-only effect, or another doubt; inactive = no such curve, though single readings can be large; an effect the other way counts as inactive or inconclusive.

`O=C(CSc1nnnn1C1CCCCC1)Nc1cccc(NC(=O)c2ccco2)c1` gave IL1B secr inh -23, HepG2 viability -96%, TDP1 cell noCPT 4.1µM*, TGFb SMAD3 inh 0%, TDP1 cell CPT 5.8µM* and TDP1 block 6%.
Screening COc1ccc(-c2cc(NC=O)c3ncc(-c4ccc(OC)c(OC)c4)n3c2)cc1OC returned IL1B secr inh -62*, HepG2 viability -17%, TDP1 cell noCPT 4.1µM*, TGFb SMAD3 inh 2% and TDP1 cell CPT 5.2µM*.
Cc1cccc(C(=O)NCc2nc(-c3cccc(NC(=O)c4ccoc4C)c3)oc2C)n1 was read as TDP1 cell noCPT 13µM* and TDP1 cell CPT 2%[9.04 µM].
Screening CN(C)S(=O)(=O)c1cccc(NC(=O)CN2C(=O)NC(Cc3ccccc3)C2=O)c1 (stereo not drawn) returned IL1B secr inh 22, HepG2 viability -19%, TDP1 cell noCPT inconclusive, TGFb SMAD3 inh 0%, TDP1 cell CPT -23% and TDP1 block -1%.
Screening Cc1ccc(N(CC(=O)Nc2ccccc2-c2ccccc2)S(=O)(=O)c2ccccc2)cc1 returned IL1B secr inh -26, HepG2 viability -14%, TDP1 cell noCPT 21µM*, TGFb SMAD3 inh -8%, TDP1 cell CPT 16µM* and TDP1 block -3%.
`CC(C)Cn1c(C(C)NC(=O)Cc2ccccc2)nc2ccccc21` (stereo not drawn) gave IL1B secr inh -1, HepG2 viability -1%, TDP1 cell noCPT 6.5µM*, TGFb SMAD3 inh 1%, TDP1 cell CPT 12µM* and TDP1 block 5%.
Screening N=c1c2c3c(sc2nc2n1CCCCC2)CCCCC3 returned IL1B secr inh -12, HepG2 viability -22%, TDP1 cell noCPT 12µM*, TGFb SMAD3 inh -4%, TDP1 cell CPT 23µM* and TDP1 block 0%.
For COc1ccccc1CNc1nc(-c2ccccc2CN(C)C)nc2ccccc12 the results were TDP1 cell noCPT 6.5µM*, TDP1 cell CPT 12µM* and TDP1 block 4%.
Screening CC(C)(C)OC(=O)N1CCCC(C(=O)Nc2cccc(C(=O)NCCCCc3ccccc3)c2)C1 (stereo not drawn) returned IL1B secr inh -3, HepG2 viability -14%, TDP1 cell noCPT inconclusive, TGFb SMAD3 inh -30% and TDP1 cell CPT inconclusive.
For Cc1cc(C)c(NC(=O)CSc2nc(=O)[nH]c3c2CCCC3)c(C)c1 the results were HepG2 viability 3%, TDP1 cell noCPT 23µM*, TGFb SMAD3 inh 3%, TDP1 cell CPT inconclusive and TDP1 block 3%.
COc1ccc(NC(=O)c2c(NCc3ccc(C)o3)sc3c2CCC(C)C3)c(OC)c1 (stereo not drawn) was read as HepG2 viability -8%, TDP1 cell noCPT inconclusive, TGFb SMAD3 inh inconclusive, TDP1 cell CPT 21µM* and TDP1 block 9%.
`N#CCCCC1(CCCC#N)OCCO1` gave IL1B secr inh 12, HepG2 viability -5%, TDP1 cell noCPT -8%, TGFb SMAD3 inh -2% and TDP1 cell CPT 5%.
For CCOc1ccc(N2CC(C(=O)NC3CCCCCC3)CC2=O)cc1 (stereo not drawn) the results were IL1B secr inh 8, HepG2 viability -88%, TDP1 cell noCPT 6%, TGFb SMAD3 inh -17%, TDP1 cell CPT 19% and TDP1 block -3%.
`Cc1nc2cnc(N3CCNCC3)nc2n(-c2ccccc2)c1=O` gave TDP1 cell noCPT 4% and TDP1 cell CPT -8%.
Cc1cccc([C@@H]2[C@@H]3C(=O)N(Cc4ccccc4)C(=O)[C@@H]3[C@]3(Cc4ccccc4)C(=O)N(c4ccc(C(F)(F)F)cc4)C(=O)N23)c1 was read as IL1B secr inh -1, HepG2 viability -24%, TDP1 cell noCPT 16µM*, TGFb SMAD3 inh -32%, TDP1 cell CPT 18µM* and TDP1 block -5%.
CCCCn1nc2cc(C(=O)NCC34CC5CC(CC(C5)C3)C4)ccc2c1OC was read as IL1B secr inh -2, HepG2 viability -6%, TDP1 cell noCPT inconclusive, TGFb SMAD3 inh -9%, TDP1 cell CPT 18µM* and TDP1 block 4%.
CCCC(=O)N(c1ccc2oc(C)c(C(C)=O)c2c1)S(=O)(=O)c1ccc(C)c([N+](=O)[O-])c1 was read as IL1B secr inh 9, HepG2 viability 6%, TDP1 cell noCPT 16µM*, TGFb SMAD3 inh 1%, TDP1 cell CPT 18µM* and TDP1 block 5%.
Screening Cc1ccc(Cn2ccnc2SCC(=O)Nc2nnc(C)s2)cc1 returned HepG2 viability 1%, TDP1 cell noCPT -1%, TGFb SMAD3 inh 2%, TDP1 cell CPT -4% and TDP1 block 3%.
Cc1ccc(Cn2c(=O)n(Cc3ccco3)c(=O)c3sc4ccccc4c32)cc1 was read as HepG2 viability -10%, TDP1 cell noCPT inconclusive, TGFb SMAD3 inh -23%, TDP1 cell CPT inconclusive and TDP1 block 1%.
Cc1nn(Cc2ccccc2Cl)c(C)c1NC(=O)c1ccn(C)n1 was read as IL1B secr inh 10, HepG2 viability -23%, TDP1 cell noCPT 12µM*, TGFb SMAD3 inh 0%, TDP1 cell CPT 8.2µM* and TDP1 block 8%.
`N#C/C(=C\c1ccccc1)C(=O)Nc1cccnc1` gave IL1B secr inh 13, HepG2 viability 5%, TDP1 cell noCPT 6%, TGFb SMAD3 inh 0%, TDP1 cell CPT 1% and TDP1 block -4%.
`CC1Cc2cc(S(=O)(=O)N3CCN(c4ccccc4F)CC3)ccc2N1C(=O)C1CCC1` (stereo not drawn) gave HepG2 viability -15%, TDP1 cell noCPT -13%, TGFb SMAD3 inh -13%, TDP1 cell CPT inconclusive and TDP1 block 1%.
